For 20 compounds, B-score and outcome results are on record in PubChem BioAssay AID463165 (Johns Hopkins Ion Channel Center, 2010).

Molecules are shown by their SMILES. About 1,400 (0.45%) of roughly 310,000 compounds were called active.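 How the source made its calls: active means B-score, a plate-corrected calcium signal, over three deviations above library mean, with baseline fluorescence within five deviations of library mean; inactive means the rest.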 The list comes from a sample in which actives are over-represented; it also holds similar structures and randomly drawn compounds.

The test deals with Regulator of G-protein signaling 4 (Homo sapiens) (UniProt P49798). The test can be described thus: blockers of RGS4 function in M3R calcium signaling – cell-based, HEK293 M3R inducible RGS4, calcium flux, primary screen (AID 463165).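 Further: RGS4 expression induced by doxycycline in cells with stable M3 receptor.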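 On B-score: B-score is computed from the integrated fluorescence ratio over baseline after carbachol; higher B-score means a larger calcium signal and so more RGS4 inhibition.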 Particulars: Fluo-4 calcium flux, at 10 µM; B-score: stronger effect = higher value unless noted; outcome: triggered by carbachol at its EC20 unless noted. In general terms: A change in cytosolic calcium serves as a functional read-out for many receptors and channels.
Sequence of Regulator of G-protein signaling 4 (Homo sapiens) (P49798 whole entry, looked up): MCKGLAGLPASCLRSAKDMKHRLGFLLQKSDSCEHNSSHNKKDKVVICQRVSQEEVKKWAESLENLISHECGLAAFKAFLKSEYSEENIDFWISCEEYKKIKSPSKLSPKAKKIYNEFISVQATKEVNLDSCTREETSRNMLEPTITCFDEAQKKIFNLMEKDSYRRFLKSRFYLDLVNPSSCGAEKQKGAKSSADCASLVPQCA
In the case of `O=C(N/N=C/c1c(O)n(Cc2ccccc2)c(=O)[nH]c1=O)c1ccccc1`, the B-score was 5.25 (active).

Consider `O=C1N=c2ccccc2=C/C1=C\c1c(O)[nH]c(=S)[nH]c1=O`, for which the outcome was “inactive [setting not given]”.

For the compound `CN(C)CC1Oc2ccccc2OC1(O)c1ccccc1` (stereo not given), the outcome was inactive.

As for `Cc1cccc(N2C(=O)NC(=O)/C(=C\c3cnn(-c4ccccc4)c3)C2=O)c1`, the outcome is “inactive [setting not given]”.

As for `Cc1ccc2c(c1)=C/C(=C\c1c(O)[nH]c(=O)[nH]c1=O)C(=O)N=2`, the B-score was 5.31 (active).

In the case of `CC(C)c1ccc(OCC(=O)N2CCCN(C)CC2)cc1`, the outcome was inactive.

`O=C(N/N=C/c1c(O)n(C2CC2)c(=S)[nH]c1=O)c1ccccc1`: the outcome is “inactive [setting not given]”.

For the compound `Cc1cc(/C=C2/C(=O)NC(=O)N(Cc3ccco3)C2=O)c(C)n1-c1ccc(C(=O)O)cc1`, the outcome is “inactive [setting not given]”.

Consider `O=c1[nH]c(=O)n(Cc2ccccc2)c(O)c1/C=N/Nc1c(F)c(F)c(F)c(F)c1F`, for which the outcome was “inactive [setting not given]”.

Consider `O=C(CCNS(=O)(=O)c1ccccc1)Nc1ccc(Cl)cc1C(=O)c1ccccc1`, for which the outcome was inactive.

On to `COC(=O)C1=C(c2ccccc2)C[C@@H]2CC[C@H]1N2C(=O)NCc1ccco1`, for which the outcome was inactive.

For the compound `O=C1NC(=O)N(Cc2ccco2)C(=O)/C1=C\c1cccn1CCOc1ccccc1`, the outcome is “inactive [setting not given]”.

With `O=C1NC(=O)N(c2ccccc2)C(=O)/C1=C/c1ccc([N+](=O)[O-])s1`, the B-score was 4.87 (active).

On to `O=C1NC(=O)N(c2ccc(F)cc2)C(=O)/C1=C/c1ccc2c(c1)CCCN2Cc1ccccc1`, for which the outcome is “inactive [setting not given]”.

As for `O=C1NC(=O)N(Cc2ccco2)C(=O)/C1=C\c1ccc(-c2ccc(F)cc2)o1`, the B-score was 15.5 (active).

`C=CC12CN(C)[C@@H]3C4CO[C@H](C[C@H]41)[C@]1(C(=O)Nc4ccccc41)[C@@H]32` (stereo not given in full): the outcome was inactive.

In the case of `CC1CCC(N(C)C2CCN(C)CC2)CC1` (stereo not given), the outcome was inactive.

Take `O=c1[nH]c(O)c(C=Nc2cc(F)cc(F)c2)c(=O)[nH]1`: the outcome was “inactive [setting not given]”.

Take `CC(C)(C)c1ccc(OC(=O)N2CCCCC2)cc1`: the outcome was inactive.

As for `COC(=O)CN1C(=O)C2(C(C(=O)OC)=C(N)Oc3ccccc32)C2=C1CC(C)(C)CC2=O` (stereo not given), the result was inactive.
